Assay results reported in PubChem BioAssay (NCATS).
Results filed as inconclusive are left out. The source made the active and inactive calls. Calls follow the shape of the dose curve; as a rule, active = well fitted curve in the direction sought with a large enough effect; inconclusive = small, poorly fitted or top-dose-only effect, or another doubt; inactive = no such curve, though single readings can be large; an effect the other way counts as inactive or inconclusive.

How the values were obtained:
HACAT = assay: qHTS assay to identify novel small-molecules to repurpose for Merkel cell carcinoma treatment (AID 1296009); conditions: MCC and control cell lines, CellTiter-Glo viability, 72 h; at 44.8 µM (top of the series) unless noted; also: nearly all actives have a fitted effect of over 60% in size
Outline: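 Cell viability measured by CellTiter-Glo following 72 hr compound treatment at 37 degree celsius, with NPC and MIPE libraries tested in 8- and 11-point concentration series.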

C33A = assay: Primary qHTS to identify gynecologic anti-cancer compounds using libraries of approved drugs and bioactive compounds (AID 1345084); conditions: Gynecologic cancer cell panel viability, ATPlite luminescence, 48 h; series mostly up to 57.5 µM; also: % is scaled to controls: 0 for no effect and ±100 for the full control effect; nearly all actives have a fitted effect of over 55% in size
Outline: (§1)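 Measured: luminescence after ATPlite addition (15 min, RT). Exposure: 48 h, 37 C, 5% CO2.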

CAOV3 = assay: as above; conditions: Gynecologic cancer cell panel viability, ATPlite luminescence, 48 h; series mostly up to 57.5 µM
Outline: as §1

CASKI = assay: as above; conditions: Gynecologic cancer cell panel viability, ATPlite luminescence, 48 h; series mostly up to 57.5 µM
Outline: as §1

Es-2 = assay: as above; conditions: Gynecologic cancer cell panel viability, ATPlite luminescence, 48 h; series mostly up to 57.5 µM
Outline: as §1

HeLa = assay: as above; conditions: Gynecologic cancer cell panel viability, ATPlite luminescence, 48 h; series mostly up to 57.5 µM
Outline: as §1

Hek293T = assay: as above; conditions: Gynecologic cancer cell panel viability, ATPlite luminescence, 48 h, control line for the selectivity index; series mostly up to 57.5 µM
Outline: as §1

JEG-3 = assay: as above; conditions: Gynecologic cancer cell panel viability, ATPlite luminescence, 48 h; series mostly up to 57.5 µM
Outline: as §1

COc1c2c(c(C)c3c1C(=O)OC3)OC1(C)CC(O)C34OC(O)(CCC3(C)C1C2)OC4(C)C (configuration not stated)
inactive: outcome (HACAT) inactive [at 17.4 µM] | Potency (C33A) | Potency (CAOV3) | outcome (CASKI) | Potency (Es-2) | Potency (HeLa) | Potency (Hek293T) | Potency (JEG-3)

Cc1noc2c1-c1ccccc1C(c1ccc(Cl)cc1)=N[C@H]2CC(N)=O
inactive: outcome (HACAT) | Potency (C33A) | Potency (CAOV3) | outcome (CASKI) | Potency (Es-2) | Potency (HeLa) | Potency (Hek293T) | Potency (JEG-3)

CC1CCCCCCCc2cc(O)cc(O)c2C(=O)O1 (configuration not stated)
inactive: outcome (HACAT) | Potency (C33A) | Potency (CAOV3) | outcome (CASKI) | Potency (Es-2) | Potency (HeLa) | Potency (Hek293T) | Potency (JEG-3)

OCC(O)C(c1c[nH]c2ccccc12)c1c[nH]c2ccccc12 (configuration not stated)
inactive: outcome (HACAT) | Potency (C33A) | Potency (CAOV3) | outcome (CASKI) | Potency (Es-2) | Potency (HeLa) | Potency (Hek293T) | Potency (JEG-3)

OC[C@H]1O[C@@H](Oc2cc(O)cc(-c3cc4ccc(O[C@@H]5O[C@H](CO)[C@@H](O)[C@H](O)[C@H]5O)cc4o3)c2)[C@H](O)[C@@H](O)[C@@H]1O
inactive: outcome (HACAT) inactive [at 17.4 µM] | Potency (C33A) | Potency (CAOV3) | outcome (CASKI) | Potency (Es-2) | Potency (HeLa) | Potency (Hek293T) | Potency (JEG-3)

CCOc1ccc(-c2nn3ncccc3c2-c2ccc(S(C)(=O)=O)cc2)cc1
inactive: outcome (HACAT) | Potency (C33A) | Potency (CAOV3) | outcome (CASKI) | Potency (Es-2) | Potency (HeLa) | Potency (Hek293T)

NC(=O)[C@H](Cc1ccccc1)NC(=O)[C@H](CCCN=C(N)N)NC(=O)C12CC3CC(CC(C3)C1)C2
inactive: outcome (HACAT) inactive [at 9.27 µM] | activity change, negative = cytotoxicity (C33A) 15.1% [at 11.6 µM] | activity change, negative = cytotoxicity (CAOV3) 15.6% [at 11.6 µM] | activity change, negative = cytotoxicity (CASKI) 5.13% [at 11.6 µM] | activity change, negative = cytotoxicity (Es-2) 7.15% [at 11.6 µM] | activity change, negative = cytotoxicity (HeLa) 9.3% [at 11.6 µM] | activity change, negative = cytotoxicity (Hek293T) 9.9% [at 11.6 µM] | activity change, negative = cytotoxicity (JEG-3) 17.3% [at 11.6 µM]

CN(C)c1ccc(C2O[C@@H](c3ccccc3)C[C@H](c3ccccc3)O2)cc1 (some centres not stated)
inactive: outcome (HACAT) | Potency (C33A) | Potency (CAOV3) | outcome (CASKI) | Potency (Es-2) | Potency (HeLa) | Potency (Hek293T) | Potency (JEG-3)

CC(=O)O[C@@H]1C=C2[C@H](CC[C@@]3(C)[C@@]2(O)CC[C@H]2Cc4c([nH]c5ccccc45)[C@@]23C)O[C@@H]1C(C)(C)O
inactive: outcome (HACAT) inactive [at 17.4 µM] | Potency (C33A) | Potency (CAOV3) | outcome (CASKI) | Potency (Es-2) | Potency (HeLa) | Potency (Hek293T) | Potency (JEG-3)

C=C(COC(=O)C(C)C)C1Oc2cc(C(C)=O)ccc2C1OC(=O)C(C)C (configuration not stated)
inactive: outcome (HACAT) | Potency (C33A) | Potency (CAOV3) | outcome (CASKI) | Potency (Es-2) | Potency (HeLa) | Potency (Hek293T) | Potency (JEG-3)

COc1c2cc(c(O[C@@H]3O[C@H](CO)[C@@H](O)[C@H](O)[C@H]3O)c1OC)CCCCC(O)CCc1ccc(O)c-2c1 (some centres not stated)
inactive: outcome (HACAT) inactive [at 17.4 µM] | Potency (C33A) | Potency (CAOV3) | outcome (CASKI) | Potency (Es-2) | Potency (HeLa) | Potency (Hek293T) | Potency (JEG-3)

COc1ccc(-n2[nH]c3c(cnc4ccccc43)c2=O)cc1
inactive: outcome (HACAT) | Potency (C33A) | Potency (CAOV3) | outcome (CASKI) | Potency (Es-2) | Potency (HeLa) | Potency (Hek293T) | Potency (JEG-3)

CSC(=O)OCC1=C[C@@H]2OC(=O)C3=CO[C@@H](O[C@@H]4O[C@H](CO)[C@@H](O)[C@H](O)[C@H]4O)[C@H]1[C@@H]32
inactive: outcome (HACAT) inactive [at 17.4 µM] | Potency (C33A) | Potency (CAOV3) | outcome (CASKI) | Potency (Es-2) | Potency (HeLa) | Potency (Hek293T) | Potency (JEG-3)

Cc1cccc(NC(=O)CN2CCC(c3ccccn3)CC2)c1
inactive: outcome (HACAT) | Potency (C33A) | Potency (CAOV3) | outcome (CASKI) | Potency (Es-2) | Potency (HeLa) | Potency (Hek293T) | Potency (JEG-3)

CC(C)c1ccc2c(c1)C(O)CC1C(C)(CO)CCCC21C (configuration not stated)
inactive: outcome (HACAT) | Potency (C33A) | Potency (CAOV3) | outcome (CASKI) | Potency (Es-2) | Potency (HeLa) | Potency (Hek293T) | Potency (JEG-3)

COc1c2c(c(C)c3c1C(=O)OC3)OC1(C)CC(O)C34OC(OC)(CC(O)C3(C)C1C2)OC4(C)C (configuration not stated)
inactive: outcome (HACAT) inactive [at 17.4 µM] | Potency (C33A) | Potency (CAOV3) | outcome (CASKI) | Potency (Es-2) | Potency (HeLa) | Potency (Hek293T) | Potency (JEG-3)
